Reference: the supplement of paper PMC12494721
Structures can show the parent of a compound that is named as a salt.

What was measured:
Settings in all cases: incubation time: 27 h, anaerobic, 37 °C;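 for the amine columns active = adjusted P below 0.05 in both replicates with a change the same way and a mean fold change under 0.8 or over 1.25; inactive = the rest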
[1] = test system: Clostridium sporogenes DSM 1664; assay: growth (OD595) fold change vs plate DMSO controls (fold change (ratio)); higher = more growth
Procedure, shortened: (§1)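 Absorbance at 595 nm was read after shaking the anaerobic mGAM cultures, which had grown in 96-well plates for 27 h at 37 °C. After blank subtraction and background correction against 20 µM compound solutions in water, a calibration factor of 5 gave OD values. Growth is the fold change against the median of the plate's DMSO controls. Values are the mean of 2 biological replicates, with fold changes above 1.5 set to NA.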

[2] = test system: Escherichia coli IAI1; assay: as above
Procedure, shortened: as §1

[3] = test system: Klebsiella aerogenes DSM 30053; assay: as above
Procedure, shortened: as §1

[4] = test system: Ruminococcus gnavus DSM 108212; assay: as above
Procedure, shortened: as §1

[5] = test system: Klebsiella aerogenes DSM 30053; assay: fold change of Histamine concentration vs plate DMSO controls (fold change (ratio)); higher = more amine produced, active = hit call of the paper (significant change in both replicates, either direction)
Procedure, shortened: (§2)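 In 80 µL wells, cultures of four gut bacterial strains in mGAM started at OD 0.1 before a 1:1 dilution and grew anaerobically at 37 °C for 27 h. Compounds were added to 20 µM final, except sweeteners at 50 µM final. After extraction of whole cultures with cold acetonitrile/methanol plus 0.1% formic acid and centrifugation, amines were measured by LC–triple-quadrupole MS in dynamic MRM mode against external calibration curves, with within-batch drift correction. Values give fold change over DMSO controls on the same plate, averaged across 2 biological replicates.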

[6] = test system: Clostridium sporogenes DSM 1664; assay: fold change of Tryptamine concentration vs plate DMSO controls (fold change (ratio)); higher = more amine produced, active = hit call of the paper (significant change in both replicates, either direction)
Procedure, shortened: as §2

[7] = test system: Ruminococcus gnavus DSM 108212; assay: as above
Procedure, shortened: as §2

[8] = test system: Escherichia coli IAI1; assay: fold change of Putrescine concentration vs plate DMSO controls (fold change (ratio)); higher = more amine produced, active = hit call of the paper (significant change in both replicates, either direction)
Procedure, shortened: as §2

[9] = test system: Klebsiella aerogenes DSM 30053; assay: as above
Procedure, shortened: as §2

[10] = test system: Escherichia coli IAI1; assay: fold change of Cadaverine concentration vs plate DMSO controls (fold change (ratio)); higher = more amine produced, active = hit call of the paper (significant change in both replicates, either direction)
Procedure, shortened: as §2

[11] = test system: Klebsiella aerogenes DSM 30053; assay: as above
Procedure, shortened: as §2

[12] = test system: Ruminococcus gnavus DSM 108212; assay: fold change of 2-Phenylethylamine concentration vs plate DMSO controls (fold change (ratio)); higher = more amine produced, active = hit call of the paper (significant change in both replicates, either direction)
Procedure, shortened: as §2

Row | SMILES | growth [1] | growth [2] | growth [3] | growth [4] | fold change of Histamine concentration [5] | fold change of Tryptamine concentration [6] | fold change of Tryptamine concentration [7] | fold change of Putrescine concentration [8] | fold change of Putrescine concentration [9] | fold change of Cadaverine concentration [10] | fold change of Cadaverine concentration [11] | fold change of 2-Phenylethylamine concentration [12]
1 | Cc1c(NC(=O)c2cccnc2)c(=O)n(-c2ccccc2)n1C [Nifenazone] (20 µM) | 0.595 | 0.988 | 1.03 | 0.857 | 0.926 (inactive) | 0.135 (active) | 1.02 (inactive) | 0.723 (active) | 0.978 (inactive) | 0.865 (inactive) | 1 (inactive) | 1.03 (inactive)
2 | CCCCC(CC)CN1C(=O)[C@@H]2[C@H](C1=O)[C@@H]1C=C[C@H]2C1 (mixture of isomers) (20 µM) | 1.03 | 1.02 | 1.06 | 1.02 | 0.925 (inactive) | 0.978 (inactive) | 1.05 (inactive) | 0.993 (inactive) | 0.987 (inactive) | 1.02 (inactive) | 1 (inactive) | 1.06 (inactive)
3 | C=CCOc1ccccc1OCC(O)CNC(C)C (stereo unspecified) [Oxprenolol hydrochloride] (20 µM) | 0.929 | 0.97 | 0.986 | 0.945 | 1.02 (inactive) | 1.08 (inactive) | 1.05 (inactive) | 1.01 (inactive) | 1 (inactive) | 1.02 (inactive) | 0.988 (inactive) | 1.04 (inactive)
4 | CCc1cccc2c3c([nH]c12)C(CC)(CC(=O)O)OCC3 (stereo unspecified) [Etodolac] (20 µM) | 1.08 | 1.03 | 1.1 | 1.06 | 1.06 (inactive) | 0.981 (inactive) | 1.06 (inactive) | 0.968 (inactive) | 0.949 (inactive) | 0.975 (inactive) | 0.991 (inactive) | 1.12 (inactive)
5 | O=C(O)CSCC(=O)NC1CCSC1=O (stereo unspecified) [Erdosteine] (20 µM) | 1.04 | 1.07 | 1.03 | 1.04 | 0.984 (inactive) | 0.962 (inactive) | 1.01 (inactive) | 0.971 (inactive) | 1 (inactive) | 0.993 (inactive) | 0.993 (inactive) | 0.988 (inactive)
6 | Nc1nnc(-c2cccc(Cl)c2Cl)c(N)n1 [Lamotrigine] (20 µM) | 0.937 | 0.978 | 0.986 | 0.963 | 0.977 (inactive) | 1.03 (inactive) | 1.04 (inactive) | 0.946 (inactive) | 1.02 (inactive) | 1.23 (inactive) | 0.989 (inactive) | 1.06 (inactive)
7 | COc1ccc(C2CNC(=O)C2)cc1OC1CCCC1 (stereo unspecified) [Rolipram] (20 µM) | 0.936 | 0.98 | 1.03 | 0.936 | 0.951 (inactive) | 1.03 (inactive) | 1.03 (inactive) | 0.954 (inactive) | 0.989 (inactive) | 0.984 (inactive) | 1 (inactive) | 1.06 (inactive)
8 | CC(=O)Oc1ccccc1C(=O)Nc1ncc([N+](=O)[O-])s1 [Nitazoxanide] (20 µM) | 0.00234 | 0.925 | 0.915 | 0.11 | 0.982 (inactive) | 0.0219 (active) | 0.045 (active) | 1.02 (inactive) | 0.982 (inactive) | 1.25 (inactive) | 1.01 (inactive) | 0.0405 (active)
9 | Cc1cn([C@H]2C[C@H](N=[N+]=[N-])[C@@H](CO)O2)c(=O)[nH]c1=O [Zidovudine] (20 µM) | 0.921 | 0.825 | 0.946 | 1.45 | 1.12 (inactive) | 1.04 (inactive) | 1.02 (inactive) | 0.549 (inactive) | 1.07 (inactive) | 1.79 (inactive) | 0.981 (inactive) | 1.11 (inactive)
10 | NC(N)=Nc1nc(CSCC/C(N)=N/S(N)(=O)=O)cs1 [Famotidine] (20 µM) | 0.878 | 0.928 | 0.855 | 0.824 | 1.04 (inactive) | 1.02 (inactive) | 1.03 (inactive) | 1.03 (inactive) | 0.999 (inactive) | 0.975 (inactive) | 0.99 (inactive) | 1.07 (inactive)
11 | CC1(C)[C@@H](O[C@H]2O[C@H](C(=O)O)[C@@H](O)[C@H](O)[C@H]2O[C@@H]2O[C@H](C(=O)O)[C@@H](O)[C@H](O)[C@H]2O)CC[C@]2(C)[C@H]3C(=O)C=C4[C@@H]5C[C@@](C)(C(=O)O)CC[C@]5(C)CC[C@@]4(C)[C@]3(C)CC[C@@H]12 [Glycyrrhizic acid] (50 µM) | 0.971 | 0.995 | 1.07 | 1.07 | 0.865 (inactive) | 0.966 (inactive) | 1.05 (inactive) | 1.02 (inactive) | 0.992 (inactive) | 1.05 (inactive) | 1.03 (inactive) | 1.1 (inactive)
12 | CCCN[C@H]1CCc2nc(N)sc2C1 [Pramipexole dihydrochloride] (20 µM) | 0.931 | 0.975 | 1.01 | 1.01 | 1.05 (inactive) | 0.946 (inactive) | 0.974 (inactive) | 0.977 (inactive) | 1.05 (inactive) | 0.98 (inactive) | 1.01 (inactive) | 0.923 (inactive)
13 | CC(C)NCC(O)c1ccc2ccccc2c1 (stereo unspecified) [Pronethalol hydrochloride] (20 µM) | 1.12 | 1.01 | 0.993 | 0.98 | 0.97 (inactive) | 0.978 (inactive) | 1.04 (inactive) | 1.01 (inactive) | 0.986 (inactive) | 0.994 (inactive) | 0.982 (inactive) | 1.05 (inactive)
